Bioassay records from PubChem.
Compounds with a hit are over-represented: about 5.2% of the library has one in this group of screens.
PLK1 PBD inh: PLK1 (human) polo-box domain binding inhibition; P53350; Plk1 PBD binding of FITC phosphopeptide, fluorescence polarization; Potency, µM, for inactives: max response, negative = inhibition, usual class: inhibitors; 2.8% of 360,000 active; AID 720504; further: series mostly up to about 57 µM; nearly all actives have a fitted effect of over 65% in size
VDR inh: blocks the human vitamin D receptor; 0.93% of 400,000 active; AID 504847; Potency, µM, without a hit: max response, negative = inhibition, most hits filed as inhibitors; P11473; VDR-SRC2-3 peptide fluorescence polarization, 2 h
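Inhibition of the VDR/SRC2-3 peptide interaction is quantified by fluorescence polarization. Compounds (23 nl, pintool) incubate with the reagents for 2 hours at ambient room temperature.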
Sfp PPTase inh: Sfp phosphopantetheinyl transferase inhibition; Q9F4F7; Biochemical Sfp PPTase activity, qHTS; Potency, µM, inactives show largest response in the series, negative = inhibition, most hits filed as inhibitors; 3.5% of 310,000 active; AID 1490;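 further: the enzyme is Sfp with the accession as filed and its product quenches rhodamine fluorescence; 0% = enzyme reaction without inhibitor and -100% = no enzyme wells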
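With Hepes-Na pH 7.6 buffer containing 10 mM MgCl2, Sfp (15 nM) modified BHQ-2-YbbR (12.5 uM) using rhodamine-CoA (5 uM). Two reads 30 minutes apart at 525/598 nm yielded each well's rate.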
TrxR1 substrate: substrates of rat thioredoxin reductase 1. purified TrxR1 substrate turnover, NADPH consumption readout. Potency, µM (doses to about 114 µM), inactives show at the highest dose activity change, negative = substrate turnover. 0.01% of 390,000 active. AID 588456; further: nearly all actives have a fitted effect of over 50% in size
Target sequence (O89049 whole entry, looked up): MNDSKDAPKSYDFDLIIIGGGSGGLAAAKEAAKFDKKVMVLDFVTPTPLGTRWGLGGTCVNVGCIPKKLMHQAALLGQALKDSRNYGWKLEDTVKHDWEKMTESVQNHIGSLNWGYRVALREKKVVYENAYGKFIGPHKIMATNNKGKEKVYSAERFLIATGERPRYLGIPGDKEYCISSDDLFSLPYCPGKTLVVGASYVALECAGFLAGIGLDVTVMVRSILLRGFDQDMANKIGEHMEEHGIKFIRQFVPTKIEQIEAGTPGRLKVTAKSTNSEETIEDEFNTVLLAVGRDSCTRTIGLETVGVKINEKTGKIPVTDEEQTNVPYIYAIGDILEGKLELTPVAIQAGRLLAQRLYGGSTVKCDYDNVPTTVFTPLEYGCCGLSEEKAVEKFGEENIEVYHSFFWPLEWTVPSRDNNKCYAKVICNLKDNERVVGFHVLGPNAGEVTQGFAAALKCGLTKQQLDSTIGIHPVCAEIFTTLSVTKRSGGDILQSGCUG
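Rat TrxR1, dispensed at 90 nM, was prereduced with 400 uM NADPH (final) for 5 min at ~22 deg C, then incubated with compound 15 min before 400 uM selenite. A first-read NADPH fluorescence drop versus no-compound background flagged substrates.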
rTrxR1 inhibitor: rat TrxR1 inhibition. O89049. recombinant rTrxR1, NADPH fluorescence consumption, selenite substrate. Potency, µM (highest dose often 114 µM), for inactives: top-dose activity change, negative = inhibition, hits mostly inhibitors. 1% of 390,000 active; further: nearly all actives have a fitted effect of over 65% in size
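Rat TrxR1 (90 nM in the dispensed reagent) was pre-reduced with 400 uM NADPH for 5 min at room temperature, then incubated with compound for 15 min. After 400 uM selenite was added, NADPH fluorescence (Ex 340/Em 450 nm) was followed for 8 min.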
IDH1 R132H inh: human IDH1 R132H inhibition. O75874. IDH1-R132H enzyme, NADPH consumption, diaphorase/resazurin fluorescence. Potency, µM (doses to about 76.6 µM), without a hit: at the highest dose activity change, negative = inhibition, most hits filed as inhibitors. 0.093% of 390,000 active. AID 602179; further: nearly all actives have a fitted effect of over 65% in size
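IDH1-R132H (0.5 ug/mL dispensed) in pH 7.5 Tris buffer was preincubated 30 min with compound, then given a substrate mix of 0.016 mM NADPH and 2 mM alpha-KG for 80 min at room temperature; remaining NADPH was read by diaphorase/resazurin fluorescence.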
* = called active by the depositor; ? = inconclusive; · = not tested or not shown; [ ] = another dose, or the depositor's remark. The call rests on the fitted dose curve; in most records, active means well fitted curve in the direction sought with a large enough effect; inconclusive means small, poorly fitted or top-dose-only effect, or another doubt; inactive means no such curve, though single readings can be large; an effect the other way counts as inactive or inconclusive. Unless noted, on the % scale 0 is the no-effect control and ±100 the full control effect; potency means the concentration at half of the fitted maximal effect.

SMILES | PLK1 PBD inh | VDR inh | Sfp PPTase inh | TrxR1 substrate | rTrxR1 inhibitor | IDH1 R132H inh
Cc1cc(C)nc(Sc2ncnc(N)c2[N+](=O)[O-])n1 | -19.4% | -10.1% | 50.1µM* | 5.8%[57.1 µM] | 11.2µM* | 1.5%
COc1ccc(Nc2nc(-c3ccc4c(c3)NC(=O)CO4)cs2)cc1 | ? | -12.3% | -11.8% | -8.9%[57.1 µM] | 9.0%[57.1 µM] | 16.6%
O=C(NN1CCOCC1)c1ccc(Cl)cc1Cl | -11.6% | -3.1% | · | -8.9% | 18.4% | 4.9%
CC(C)N=C1NN=C(c2cccs2)CS1 | -17.9% | -10.9% | -20.8% | 2.3% | 12.0%[57.1 µM] | -16.4%
CC1Sc2ccc(C(=O)NCc3ccccn3)cc2NC1=O (stereo not drawn) | 16.8µM* | 79.4µM* | · | -2.0% | 5.0% | 5.3%
CCOC(=O)c1c(NC(=O)c2ccccc2C)sc2c1CC(C)(C)OC2 | 21.2µM* | -21.8% | 31.6µM* | 14.5%[57.1 µM] | 27.3% | 2.5%
Cc1cccc(C(=O)Nc2cccnc2Cl)c1 | 8.44µM* | -8.8% | 2.0% | -0.4% | 5.8% | 6.1%
Cc1cc2c(cc1S(=O)(=O)N(CCO)Cc1ccccc1)OCC(=O)N2 | · | 6.5% | · | -5.2%[57.1 µM] | 5.4%[57.1 µM] | 4.9%
Cc1ccc(CNC(=O)C2c3ccccc3C(=O)N(C)C2c2c[nH]c3ccccc23)o1 (stereo not drawn) | -5.9% | 10.4% | 50.1µM* | 10.4%[57.1 µM] | -37.7% | -0.4%
Cc1nc(C(=O)NNC(=O)c2ccc(Cl)cc2)cs1 | -1.7% | 3.1% | -3.1% | 2.7% | 8.8% | -12.7%
COc1cccc2c1C(=O)c1c(O)c3c(c(O)c1C2=O)C[C@](O)(C(C)=O)C[C@H]3O[C@@H]1C[C@@H](N)[C@@H](O)[C@@H](C)O1 | ? | -2.1% | · | 0.7% | -5.4% | 4.5%
COc1ccc(S(=O)(=O)Oc2ccc3ccccc3c2)cc1 | -3.7% | -4.8% | 6.9% | -8.7% | -11.5% | 6.9%
Cc1ccc(/C=C/C(=O)NCc2cccs2)o1 | -14.5% | -8.2% | 10µM* | -5.5%[57.1 µM] | ? | 4.6%
CCCC(=O)NC(=S)Nc1ccc(N2CCN(C(=O)c3cccs3)CC2)cc1 | -5.9% | 11.8% | 11.5% | 9.8% | ? | -5.8%
C=CCn1cccc(C(=O)Nc2cc(OC)c(OC)c(OC)c2)c1=O | 21.2µM* | -14.2% | 14.8% | -15.2% | 18.8%[57.1 µM] | 3.2%
CC(C)c1ccc(NC(=O)c2cnc3sc(N4CCCC4)nn3c2=O)cc1 | · | 10.0% | · | -2.2%[57.1 µM] | 4.0%[57.1 µM] | 21.5%
COC(=O)CSc1nnc(-c2ccco2)n1Cc1ccco1 | -4.8% | 11.6% | 22.4µM* | 3.3% | ? | 8.3%
Cc1ccc(NC(=O)c2cccc(C(=O)Nc3ccc(C)cc3C(=O)O)c2)c(C(=O)O)c1 | 21.2µM* | -2.8% | 23.2% | -16.9% | ? | 8.2%
COC(=O)c1cnn(-c2nc(OC)cc(OC)n2)c1C | -8.5% | 0.7% | 14.5% | -4.8% | 0.1% | -0.6%
O=C1c2ccccc2C(=O)C1c1ccnc2ccccc12 | 0.9% | -2.7% | 15.2% | 7.4%[57.1 µM] | 2.9%[57.1 µM] | 5.1%
O=C1N/C(=N/NC(=O)c2cccc3ccccc23)S/C1=C\c1ccccc1OCc1ccccc1 | 26.7µM* | -4.0% | -4.0% | -5.8% | ? | 1.3%
CSCCC1C(C#N)=C(N)Oc2n[nH]c(-c3cccs3)c21 (stereo not drawn) | -27.4% | -5.4% | -13.9% | -0.5% | 10µM* | 1.7%
C=CCn1c(-c2ccc(Cl)cc2)c[nH]c1=S | -6.5% | -5.5% | 2.9% | 5.1% | 6.0% | -0.5%
CC(C)/C=N/Nc1nc(-c2ccc(Br)cc2)cs1 | -24.9% | 1.3% | 79.4µM* | -7.9% | -20.1% | 4.3%
COc1ccc(C(=S)N2CCOCC2)cc1OC(=O)c1ccccc1 | 26.7µM* | -9.7% | 56.2µM* | 5.0% | 18.2% | 0.0%
SMILES | PLK1 PBD inh | VDR inh | Sfp PPTase inh | TrxR1 substrate | rTrxR1 inhibitor | IDH1 R132H inh
O=C(Oc1ccc(C(=S)N2CCOCC2)cc1Br)c1ccccc1F | 23.8µM* | ? | 22.4µM* | -5.0% | 2.3% | 7.2%
CC(=O)Oc1cccc(N2C(=O)C3C(C2=O)C2C=CC3C23CC3)c1 (stereo not drawn) | -4.1% | 4.2% | 9.7% | 1.8% | -16.7% | 0.0%
CCOc1ccc(C(=S)NC2CCCCC2)cc1OC | 9.47µM* | 50.1µM* | 44.7µM* | -2.2% | ? | 0.3%
Cc1cccc(N2C(N)=NC(N)=NC23CCCCC3)c1 | 2.67µM* | -25.3% | -2.2% | -10.7% | -9.4% | 4.9%
COC(=O)C=CSC(=S)C1CCCC1=N (stereo not drawn) | ? | · | · | · | · | 9.1%
Cc1cccc(Cc2c(C)nc3nc(SCc4ccccc4F)nn3c2C)c1 | · | 4.9% | · | 4.7%[57.1 µM] | 17.3%[57.1 µM] | 13.9%
CCOC(=O)N1CCC(NC(=O)c2cc(COc3ccccc3SC)on2)CC1 | -8.2% | 5.7% | 0.5% | -2.6% | 5.5% | -7.0%
